The whole screen tested about 69,000 compounds, of which about 8,600 (12%) showed an effect of 50% or more. The sample as a whole holds a higher share of strong results than the screen did.
Each compound was assayed on Plasmodium berghei (assay: Screen against P. berghei liver stage (PbLuc), transformed with Luciferase, at 10uM). Details: tested at 10 uM.
Type: functional, HepG2

SMILES | INHIBITION [%]
COc1ccc(CN2CCO[C@@H]3C[C@@H](C(=O)NC(C)C)C[C@H]32)cc1 | 26.5
Cc1cnn(C2CN(CC(O)c3ccc(F)cc3)C2)c1 (stereo unspecified) | -30.1
Cc1ccc(C(NCC(=O)N2CCNC(=O)C2)c2ccccc2)cc1 (stereo unspecified) | 29.4
Cn1cc(CCNCc2cc(Cl)c3c(c2)OCCO3)cn1 | -9.4
CCn1cc(CN2CCCN(C(=O)c3ccoc3C)CC2)cn1 | -19.9
COCCN1C[C@@H](C)[C@@]2(COCCN(C(=O)c3ccccn3)C2)C1 | 36.2
CCc1nccn1CC(=O)Nc1cccc(C(=O)OC)c1 | -10.9
O=C(NCc1cccnc1)[C@@H]1C[C@@H]2CCN(c3ncc(F)cn3)C[C@@H]2O1 | -9.71
Fc1cnc(N2CC[C@@H]3O[C@H](COCc4ccccn4)CC[C@@H]32)nc1 | -21.7
Cc1noc2ncc(C(=O)NCC3CCCOC3)cc12 (stereo unspecified) | -6.45
CN1CC(=O)N(C2CCC2)Cc2c(NC3CCNCC3)ncnc21 | 20.9
CCCN1CCC2(C1)c1ccccc1S(=O)(=O)N2Cc1ccc(F)cc1 (stereo unspecified) | 23.3
Cc1cnn(CCNCc2ccccc2F)c1 | -14.6
CCCN(C(=O)COC)c1nc2c(s1)CCc1c-2cnn1C | 5.13
Cn1ccnc1C(O)c1ccccc1N1CCN(Cc2cccs2)CC1 (stereo unspecified) | 15.605
COc1ccc(CN2CCCC2)cc1Oc1cccc(C#N)n1 | 57.5
Cc1cccc(CN2CCN(Cc3ccccc3)CC(O)C2)n1 (stereo unspecified) | 16.8
c1ccc(C2CN(CCc3ccncc3)CCO2)cc1 (stereo unspecified) | 6.12
Cc1cc(C2CCC2)nc(N2CCC3(CCCNC3=O)C2)n1 (stereo unspecified) | 42.5
Cc1nn(-c2ccccc2)cc1C(=O)N1CCCC(n2ccnc2)C1 (stereo unspecified) | -3.2
Cc1nn(C2CCS(=O)(=O)C2)c(O)c1Cc1ccc(Br)cc1 (stereo unspecified) | 43.4
O=c1cc(CN2CCCC2)nc2n1CCCN(Cc1ccco1)C2 | 0.804

SMILES | INHIBITION [%]
CCC(=O)N1CCN(C(=O)Nc2cccc(C#N)c2)[C@H]2CS(=O)(=O)C[C@H]21 | -2.09
Cn1nc(C(=O)NC2CC2)cc1NC(=O)C1CC1 | 75.3
c1cncc(N2CCCC3(CCN(CCN4CCCC4)CC3)C2)c1 | -26.1
Cc1cc(CN2Cc3ccccc3CC2c2nnc(C)o2)no1 (stereo unspecified) | 7.67
O=C1CNc2ncnc(N3CCN(c4ccccc4F)CC3)c2N1 | 59
CC(C)Cn1c(=O)[nH]c2cn(-c3ccc(F)cc3)c(=O)n21 | 11.4
CN1C(=O)C2(NC(=O)c3ccccc3O2)c2ccccc21 (stereo unspecified) | 34
CC(=O)NCCCNC(=O)N(C)C(C)Cc1ccc(Cl)cc1 (stereo unspecified) | -6.99
CC(Cn1cncn1)NC(=O)NCC(C)(C)c1ccc(F)cc1 (stereo unspecified) | 64.5
COCCN1Cc2nccn2CC(COCc2csc(C)n2)C1 (stereo unspecified) | 29.5
CCS(=O)(=O)c1ccccc1N1CCC(NC(=O)c2ccc[nH]2)CC1 | 18.4
CCCOC1CCCN(C(=O)c2csc(S(N)(=O)=O)c2)C1 (stereo unspecified) | 0.991
Cc1cncc(NC(=O)c2ccc(CN3CCCC(C(N)=O)C3)cc2)c1 (stereo unspecified) | 23
Cn1cc(CN2CCS(=O)(=O)C(C)(C)C2)cn1 | 44.3
c1cncc(CN2CCCC3(COCCN(c4cncnc4)C3)C2)c1 (stereo unspecified) | 3.11
O=C(NC1CC1)C1CCCN(c2cccc(C(F)(F)F)n2)C1 (stereo unspecified) | -28.8
Cc1ncsc1CN1C[C@H](OCC(C)C)[C@H]2OCCC[C@H]21 | -37.9
CN1C(=O)[C@@H]2CC[C@H]1CN(C(=O)c1nnc3n1CCCCC3)C2 | -89.9
COC(=O)c1cccc(C(=O)N2CCN(c3ccc(OC)cc3)CC2)n1 | 5.51
O=C(c1cccc2c1OCO2)N1CCC(N2CCCC2)CC1 | -17.4
CN1CCN([C@@H]2CCN(C3CCOC3)[C@H]2Cc2cnn(C)c2)CC1 (stereo partly specified) | 24.9
Cc1nc([C@@H]2C[C@@H]3CCN(C(=O)Cc4cccs4)C[C@H]3O2)no1 | 11.6

SMILES | INHIBITION [%]
Cc1cccc(CS(=O)(=O)CC(O)Cn2cccn2)c1 (stereo unspecified) | 15.5
CCS(=O)(=O)CCNCc1cc(O)c2cc(C)cc(C)c2n1 | 45.8
CN(CC(=O)N1CCc2[nH]c3ccc(F)cc3c2C1)CC1OCCO1 | 22.9
Cc1ccc(-c2nc(CN3CCN(S(=O)(=O)N(C)C)CC3)cs2)o1 | 52.1
O=C(c1c[nH]c(=O)cn1)N1C[C@H]2CC[C@@H](C1)N(Cc1ccccc1)C2 | 17.2
CSc1ccc(CN(C(=O)c2cc[nH]n2)C2CC2)cc1 | 59.1
NC(=O)C1CN(c2ccc(F)cc2)CCN1 (stereo unspecified) | 25.8
Cc1nc(N2CCC(O)(c3ccc(F)cc3)CC2)c2c(C)nn(C)c2n1 | 51.2
O=C(NCc1ccnc(C2CCCOC2)n1)c1cccs1 (stereo unspecified) | 33.5
COc1ccc(-c2cc(CNc3ncnc4c3CCNCC4)no2)cc1 | 94.1
Cc1cc(O)nc(C2CN(CCO)CCO2)n1 (stereo unspecified) | 50.8
CC(C)CCN1C2(CCN(Cc3nccs3)C2)c2ccccc2S1(=O)=O (stereo unspecified) | 78.8
CC(=O)Nc1nc(C(=O)NC(C)c2ccc(F)cc2)cs1 (stereo unspecified) | -45.2
CN1CCc2nc(C3CCCCN3Cc3ccccc3Cl)ncc2C1 (stereo unspecified) | 13.5
O=C(Nc1ccncc1)NC1CCN(c2ccccc2Cl)C1=O (stereo unspecified) | 50.8
Cc1ccc(OCCN2CCC(c3nc(C)n4c(C)csc34)CC2)cc1 | 29.1
CO[C@@H]1CCN(Cc2ccoc2)C[C@@H]1Cc1ccccc1 | 51.4
CN(Cc1ccc([S+](C)[O-])cc1)c1ccccn1 (stereo unspecified) | 40.5
Cc1cccc(CN2CC[C@H]3[C@H]2CCN3C(=O)c2cnn(C)c2)n1 | -0.554
CC(C)c1nnc2n1CCN(CC(=O)N1CCc3sccc3C1)C2 | -12.915
COc1cccc(CNc2cnn(CC(F)F)c2)c1 | 8.53
CNc1cc(C2CCCN2C(=O)c2ccc(=O)[nH]n2)ccn1 (stereo unspecified) | -7.66

SMILES | INHIBITION [%]
Cc1nc(CN2CCN(S(=O)(=O)N3CCCCC3)CC2)oc1C | 19.4
O=C(NCc1ccco1)[C@H]1CC[C@@H]2[C@@H](CCN2c2ncccn2)O1 | 7.77
CC(=O)c1ccc(N2CCN(C(=O)NCc3cc[nH]n3)CC2)cc1 | 48.4
NC(=O)CC1CC2(CCNCC2)c2cc(F)ccc21 (stereo unspecified) | 59.3
Cc1cc2ccncc2n1CC1(O)CCN(C(=O)c2ccncc2)CC1 | 7.19
CC(=O)Cc1c(C)nn(-c2cncc(N)c2)c1C | 11.5
Cc1cc(C)n(CC2CN(Cc3nnc(C)o3)CCO2)n1 (stereo unspecified) | 5.1
O=C(c1cccc(Cl)c1)N1CC[C@H]2[C@H]1CCN2CC1CC1 | 64.9
Cn1cc(CN2C[C@H]3CCC[C@@H](CNc4ncccn4)[C@H]3C2)cn1 | 31.2
CC(=O)N1CCC2(CCN(C(=O)c3ccc(Cl)c(C(F)(F)F)c3)C2)C1 (stereo unspecified) | 50.9
CNc1cc(-c2cc(OC)c(OC)c(OC)c2)ncn1 | 27.8
CCN1CCC(CC(=O)NCCc2nc(C)c(Cl)s2)CC1 | 13
Cc1cnc(CN2C[C@H]3CC(Oc4ccccc4)C[C@H]3C2)cn1 (stereo partly specified) | 30.4
CN(C)C(=O)c1cc2ncc(C(=O)NC3CCCC3)cc2n1C | -71.5
CCOc1ccc(C(=O)NC2CCN(c3ncccn3)CC2)cc1C | 34.2
CN(C)Cc1nc(C(C)(C)NC(=O)c2ccnn2C)no1 | 57.6
COCCC(=O)N1CCC2(CCCN2Cc2cccc(Cl)c2)C1 (stereo unspecified) | 47.9
Cc1ccc(CN(Cc2ncc[nH]2)C2CC(C)(C)NC(C)(C)C2)o1 | 91.6
Cc1ccc2c(c1)C1(CCN(C(=O)C3CC3)CC1)CC2N1CCOCC1 (stereo unspecified) | 10.7
O=C([C@@H]1C[C@@H]2CCN(Cc3ccoc3)C[C@H]2O1)N1CCCC1 | 26.7
c1cncc(CO[C@H]2CO[C@@]3(CCN(Cc4ccoc4)C3)C2)c1 | -0.79
Cc1ccccc1OCCC(=O)NC(C)c1nnc2n1CCCCC2 (stereo unspecified) | 28.8

SMILES | INHIBITION [%]
CN(Cc1ccccc1)CC(C)(C)NC(=O)c1ccc(C(N)=O)cn1 | 52.2
CCOCc1cnc2n1CCN(C(=O)c1cccc3c1OCCO3)C2C (stereo unspecified) | 52.1
COc1ccc(-c2ccccc2CCN)c(OC)c1 | -2.9
O=S(=O)(c1cn[nH]c1)N1CCC(O)(CN2CCOCC2)C1 (stereo unspecified) | 38.5
OCCn1nccc1C1CCN(CCOc2ccc(Cl)cc2)CC1 | 38.8
Cc1nc(CCNC(=O)C2CCN(C(C)C)CC2)sc1Cl | -3.72
CCc1nc(C2CCCN2C(=O)CCc2nc(C(C)(C)C)no2)no1 (stereo unspecified) | 40.2
COc1cc(C(=O)N2CCCC(n3cncn3)C2)ccc1C (stereo unspecified) | -16
CCCS(=O)(=O)N1Cc2nccn2CC(CN(C)C)C1 (stereo unspecified) | -57.5
O=C(c1ccc(F)cc1)N1C[C@@H]2OCCN(c3ncccn3)[C@@H]2C1 | 10
Cc1cnn(CC2CCCCN2C(=O)Cn2nc(C)c(Cl)c2C)c1 (stereo unspecified) | 13.8
COc1ccc(OC)c(CN2CCc3nc4ccsc4c(=O)n3CC2)c1 | 14.7
c1nc(N2CCOCC2)sc1-c1cncn1CCCN1CCCCC1 | 8.32
CCCn1c(C)c(CC(=O)NCCC(N)=O)c2c1CC(C)(C)CC2=O | 69.6
CNc1nc(C)c(C(=O)N2C[C@@H]3CC[C@H]2CN(c2cnccn2)C3)s1 | -26.1
Cc1ccc(C2CCCN(C(=O)c3cnn(C)c3)C2)nc1 (stereo unspecified) | 3.91
O=C(NCC1CCCO1)c1c(-n2cnnn2)sc2c1CCC2 (stereo unspecified) | -1.58
Cc1cc(N2CCC(N(C)Cc3cccnc3)C2=O)n(C)n1 (stereo unspecified) | 59.3

Source: ChEMBL document CHEMBL4513216, “Probing the Open Global Health Chemical Diversity Library for Multistage-Active Starting Points for Next-Generation Antimalarials” (ACS Infect Dis, 2020)
